The results in this text go back to PubChem BioAssay (EPA / NIEHS).

Inconclusive results are not listed. Calls of active or inactive are those of the source. How the source made its calls: active means hit-call score of the fitted dose curve at least 0.9, where 1 is the maximum; inconclusive means response in the unintended direction; inactive means score below 0.9.

As a reminder, the AC50 is the concentration giving half of the maximal activity seen.

The nature of the experiment: Tanguay_ZF_120hpf_NC_legacy: (Legacy) Oregon State University Tanguay Lab 120 Hour Post-fertilization zebrafish Assay for Notochord and Tail Malformation (AID 2283656). On the procedure:
Tanguay_ZF_120hpf_legacy is a whole embryo, multiplexed endpoint assay using zebrafish larvae exposed for 120 hours post fertilization on a 96-well plate.Tanguay_ZF_120hpf_NC_legacy is one of one assay component(s) measured or calculated from the Tanguay_ZF_120hpf_legacy assay. It is designed to make measurements of zebrafish development as detected with brightfield microscopy of developing zebrafish embryos.Data from the assay component Tanguay_ZF_120hpf_NC_legacy was analyzed into 1 assay endpoints. This assay endpoint, Tanguay_ZF_120hpf_NC_legacy, was analyzed in the positive analysis fitting direction relative to DMSO as the negative control and baseline of activity. Using a type of morphology reporter, gain-of-signal activity can be used to understand changes in developmentals as they relate to the whole embryo. To generalize the intended target to other relatable targets, this assay endpoint is annotated to the zebrafish development intended target family, where the subfamily is embryonic notochord morphogenesis.
Zebrafish husbandry: Tropical 5D wild-type adult zebrafish were housed in at an approximate density of 1000 per 100 gallon tank at the Sinnhuber Aquatic Research Laboratory, Oregon State University, Corvallis, OR. Each tank was kept at standard laboratory conditions of 28C on a 14-h light/10-h dark photoperiod in fish water consisting of reverse osmosis water supplemented with a commercially available salt (Instant Ocean). Spawning funnels were placed into the tanks the night prior, and embryos were collected and staged. To increase bioavailability, the chorion was enzymatically removed using pronase (63.6mg/ml, >/= 3.5U/mg, Sigma-Aldrich: P5147) at 4 hours post fertilization (hpf) using a custom automated dechorionator.Chemical exposures: Six hpf dechorionated embryos were placed 1 embryo per well in a 96-well plate prefilled with 90 ul of EM using automated embryo placement systems (AEPS). Ten microliters of each row of dilution plate 2 was added to 2 exposure plates. The final DMSO concentration used was 0.64% (vol/vol). Thirty-two embryos were also exposed to 5uM trimethyltin chloride (positive control). Plates were sealed to prevent evaporation and foil covered to reduce light exposure and kept in a 28C incubator. Embryos were statically exposed until 120 hpf. At 24 hpf, embryos were assessed for photomotor response using a custom photomotor response analysis tool (PRAT) and for developmental toxicity endpoints (MO24: mortality at 24 hpf, DP: developmental progression, SM: spontaneous movement, and NC: notochord distortion). At 120 hpf, locomotor activity was measured using Viewpoint Zebralab and assessed for 18 endpoints. Zebrafish acquisition and analysis program (ZAAP), a custom program designed to inventory, acquire, and manage zebrafish data, was used to collect developmental endpoints as either present or absent (i.e., binary responses were recorded). If mortality occurred for an embryo (at either 24 or 120 hpf), the non-mortality endpoints were not measured.
As to `COCc1nnc(-c2ccc[n+]([O-])c2)n1-c1c(Cl)c(Cl)cc2[nH]c(=O)c(=O)[nH]c12`, the result was inactive.
The same measure, in the same setting: the result for `NC(N)=O` reads “inactive”; that for `O=C1CN(N=Cc2ccc([N+](=O)[O-])o2)C(=O)N1`, “inactive”; that for `CCCCCCCC1CCC(=O)O1` (stereo not given), “inactive”.
Take `CCN(CC)C(=S)SSC(=S)N(CC)CC`: the AC50 was 112 nM (active).
Turning to `Cc1ncc([C@@H](CCCCCCc2ccc3c(n2)NCCC3)CC(=O)O)cn1`, the call was inactive.
Same read-out and setting: the entry for `CCc1ccc(O)c(C(C)(C)C)c1` is “inactive”; for `Cn1c(=O)c2[nH]cnc2n(C)c1=O` it is “inactive”; for `C[C@]12C=CC(=O)C=C1CC[C@H]1[C@@H]3C[C@@H](O)[C@](O)(C(=O)CO)[C@@]3(C)C[C@H](O)[C@@]12F` it is “inactive”.
The same measure, in the same setting: the entry for `OCCNCCO` is “inactive”.
The same measure, in the same setting: the entry for `O=S(=O)(O)c1ccc(N=Nc2c(O)ccc3cc(S(=O)(=O)O)ccc23)cc1` is “inactive”.
Take `CCCC(CCC)C(=O)O`: the result was inactive.
The same measure, in the same setting: the entry for `OC(Cn1cncn1)(Cn1cncn1)c1ccc(F)cc1F` is “inactive”; for `OCc1ccccc1` it is “inactive”.
The same measure, in the same setting: the entry for `CCCc1ccccc1` is “inactive”; for `O=C(NO)C1(NS(=O)(=O)c2ccc(Oc3ccc(F)cc3)cc2)CCOCC1` it is “inactive”.
On the same count and under the same terms, the entry for `CCCCCCCCCCCCCCCCOS(=O)(=O)O` is “inactive”; for `COc1cc(C(C)C)c2c(c1)S(=O)(=O)N(COc1cc(=O)n3cccc(OCCN4CCCCC4)c3n1)C2=O` it is “inactive”; for `CC(C)CCCCCCOC(=O)C1CCCCC1C(=O)OCCCCCCC(C)C` (stereo not given) it is “inactive”.
On to `Cc1nccn1-c1ccc(Sc2cccc(C3(C(N)=O)CCOCC3)c2)cc1`, for which the outcome was inactive.
As for `CNC(C)=O`, the call was inactive.
On the same count and under the same terms, the result for `Cn1cc[nH]c1=S` reads “inactive”.
On the same count and under the same terms, the entry for `O=C(O)[C@H](O)[C@@H](O)C(=O)O` is “inactive”; for `O=C(O)c1ccc2c(c1)nc(C(=O)NC1CCN(C3CC3)CC1)n2Cc1cc(-c2ccc(Cl)s2)on1` it is “inactive”; for `CCCCCOC(C)=O` it is “inactive”.
Turning to `CCCOc1ccc(S(=O)(=O)N2CCN(CC)CC2)cc1-c1nc2c(CC)n(Cc3ccccn3)nc2c(=O)[nH]1`, the outcome was inactive.
Same read-out and setting: the entry for `CC(C)CC(C)O` (stereo not given) is “inactive”; for `CCOc1ccc2[nH]cc(C(=O)NCc3ccccc3)c(=O)c2n1` it is “inactive”; for `CCn1nc(C)c2c1C(=O)NCC(c1ccc(O)cc1)=N2` it is “inactive”.
With `CCc1cccc(CC)c1N`, the call was inactive.
Same read-out and setting: the result for `CCCCCCCC/C=C\CCCCCCCC(=O)OC[C@@H](O)[C@H]1OC[C@H](O)[C@H]1O` reads “inactive”.
Still for that read-out and setting: the entry for `CCCCCCCCCC` is “inactive”; for `NNC(=O)c1ccncc1` it is “inactive”; for `CCOC(N)=O` it is “inactive”.
In the case of `CC(=O)c1ccccc1`, the compound was classed as inactive.
On the same count and under the same terms, the result for `COc1cc2c(c(OC)c1OC)-c1ccc(OC)c(=O)cc1[C@@H](NC(C)=O)CC2` reads “inactive”.
Consider `CC(C)C(=O)Nc1ccc([N+](=O)[O-])c(C(F)(F)F)c1`, for which the outcome was inactive.
Same read-out and setting: the entry for `Cc1nc(-c2ccccn2)ncc1C(=O)Nn1cc(C)c2cc(F)ccc21` is “inactive”; for `CCCCCCCCN(C)C` it is “inactive”; for `CCCCC(CC)C(=O)OCCOCCOCCOC(=O)C(CC)CCCC` (stereo not given) it is “inactive”.
